# PubChem BioAssay (EPA / NIEHS)
# Values joined by “and” are separate entries in the source; they are usually repeats but may differ in a detail not shown here. Equal entries are not always repeated. More than one record can exist for a structure, and the calls need not agree. Active and inactive are the calls of the source. How the source made its calls: active means hit-call score of the fitted dose curve at least 0.9, where 1 is the maximum; inactive means score below 0.9.
# Experiments:
# [1] = ATG_GLI_CIS: Attagene CIS-FACTORIAL HepG2 Assay for human Zinc Finger Protein GLI1 (AID 2282945); details: HepG2, Attagene cis-factorial reporter mRNA, GLI element; actives raise or lower the signal
# Summary of the method: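 Bidirectional curve fits relative to DMSO, using reporter mRNA levels from RT-PCR plus capillary electrophoresis. Cells were HepG2 transiently carrying cis-regulated reporter constructs, harvested 24 h after dosing.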
# [2] = molecular target: Bile acid receptor (Homo sapiens) (UniProt Q96RI1); test: ATG_IR1_CIS: Attagene CIS-FACTORIAL HepG2 Assay for human Nuclear Receptor Subfamily 1 Group H Member 4 (NR1H4), IR1 submotif (AID 2282946); details: IR1 reporter transcription, actives raise or lower the signal
# Summary of the method: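 HepG2 cells transiently transfected with multiplexed cis-element reporter units read endogenous transcription factor activity. After 24 h compound exposure, reporter mRNA was quantified by RT-PCR, fluorescent labelling, HpaI digestion and capillary electrophoresis; bidirectional fitting versus DMSO baseline.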
# [3] = ATG_GRE_CIS: Attagene CIS-FACTORIAL HepG2 Assay for human Glucocorticoid Response Elements (GRE) (AID 2282947); details: HepG2 GRE cis-reporter, Attagene multiplex mRNA; actives raise or lower the signal
# Summary of the method: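 Reporter transcripts read by RT-PCR with capillary electrophoresis fluorescence after a 24 h chemical exposure of HepG2 cells transiently transfected with multiple cis-element reporter units. Gain or loss fitted against DMSO.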
# [4] = ATG_ISRE_CIS: Attagene CIS-FACTORIAL HepG2 Assay for human Interferon Regulatory Factor 1 (IRF1) binding to an Interferon-Stimulated Response Element (ISRE) (AID 2282948); details: HepG2 ISRE cis-reporter (Attagene), mRNA transcription readout; actives raise or lower the signal
# Summary of the method: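 Uses HepG2 liver cells transfected with cis-regulated reporters and measures mRNA 24 h post-dosing through RT-PCR, primer-extension labelling and capillary electrophoresis, with DMSO as negative control.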
# [5] = ATG_M_32_CIS: Attagene CIS-FACTORIAL HepG2 Assay for M32 Transcription Factor (Internal Marker) (AID 2282949); details: HepG2 Attagene cis-factorial M32 reporter, mRNA; actives raise or lower the signal;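 further: background control marker of the multiplexed CIS panel rather than a real target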
# Summary of the method: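 HepG2 human liver cells transiently transfected with cis-promoter-driven multiple reporter transcription units, dosed 24 h. Reporter mRNA quantified by RT-PCR, FAM-labelled primer extension, HpaI digest and capillary electrophoresis; bidirectional fit versus DMSO baseline.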
# [6] = ATG_M_06_CIS: Attagene CIS-FACTORIAL HepG2 Assay for M06 Transcription Factor (Internal Marker) (AID 2282950); details: HepG2 Attagene CIS-FACTORIAL M06 internal marker reporter; actives raise or lower the signal
# Summary of the method: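 Measured 24 h post-dosing in transiently transfected HepG2 cells, this internal-marker endpoint reports reporter mRNA via RT-PCR with fluorescent primer extension and capillary electrophoresis. DMSO served as negative control and baseline for bidirectional fitting.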
# [7] = molecular target: Hypoxia-inducible factor 1-alpha (Homo sapiens) (UniProt Q16665); test: ATG_HIF1a_CIS: Attagene CIS-FACTORIAL HepG2 Assay for human Hypoxia Inducible Factor 1 (HIF1A) (AID 2282951); details: HepG2 Attagene cis-factorial HIF1a reporter transcription; actives raise or lower the signal
# Summary of the method: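 Dosed 24 h, transfected HepG2 cells yielded total RNA whose reporter transcripts were RT-PCR-amplified and sized by capillary electrophoresis using fluorescent labelling; DMSO defined baseline, with gain and loss of signal both fitted.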
# [8] = molecular target: Hepatocyte nuclear factor 6 (Homo sapiens) (UniProt Q9UBC0); test: ATG_HNF6_CIS: Attagene CIS-FACTORIAL HepG2 Assay for human Hepatocyte Nuclear Factor 6 (HNF6) (AID 2282952); details: HepG2 Attagene cis-factorial HNF6 reporter transcription; actives raise or lower the signal
# Summary of the method: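 Endogenous factor activity read in transiently transfected HepG2 via promoter-regulated reporter transcripts. RNA harvested 24 h post-dosing, reverse-transcribed, PCR-amplified, FAM-labelled, HpaI-digested and resolved by capillary electrophoresis; fitted in both directions against DMSO.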
# [9] = molecular target: Heat shock factor protein 1 (Homo sapiens) (UniProt Q00613); test: ATG_HSE_CIS: Attagene CIS-FACTORIAL HepG2 Assay for human Heat Shock Transcription Factor 1 (HSE) (AID 2282953); details: HepG2 HSE cis-reporter, Attagene RNA transcription; actives raise or lower the signal
# Summary of the method: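 Reporter mRNA induction in HepG2 is measured 24 h after dosing, using transiently transfected multiplexed cis-regulated reporter units. Signal comes from capillary electrophoresis of labelled RT-PCR products, with DMSO as negative control.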
# [10] = ATG_MRE_CIS: Attagene CIS-FACTORIAL HepG2 Assay for human Metal Responsive Element (MRE) (AID 2282954); details: HepG2 MRE cis-reporter transcription, Attagene multiplex; actives raise or lower the signal
# Summary of the method: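 Endogenous MRE-dependent transcription read as reporter mRNA in transiently transfected human HepG2 cells at 24 h. RNA reverse-transcribed, PCR-amplified, labelled and resolved by capillary electrophoresis; gain or loss relative to DMSO.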
# [11] = ATG_PBREM_CIS: Attagene CIS-FACTORIAL HepG2 Assay for human Phenobarbital-responsive Enhancer Module (PBREM) (AID 2282955); details: HepG2 PBREM cis-reporter, Attagene multiplexed transcription; actives raise or lower the signal
# Summary of the method: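 Transfected liver-derived HepG2 cells exposed 24 h; PBREM reporter transcript quantified via RT-PCR and capillary electrophoresis, with activity in either direction referenced to DMSO.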
# [12] = molecular target: Paired box protein Pax-6 (Homo sapiens) (UniProt P26367); test: ATG_Pax6_CIS: Attagene CIS-FACTORIAL HepG2 Assay for human Paired Box 6 (PAX6) (AID 2282956); details: HepG2 CIS-FACTORIAL PAX6 reporter transcription, RNA readout; actives raise or lower the signal
# Summary of the method: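 DMSO-referenced bidirectional fits of reporter mRNA fluorescence; HepG2 with transient cis-promoter MRTUs, 24 h post-dose, RT-PCR plus capillary electrophoresis detection.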
# [13] = ATG_PXRE_CIS: Attagene CIS-FACTORIAL HepG2 Assay for human Pregnane X Receptor Element (PXRE) (AID 2282957); details: HepG2 Attagene CIS-FACTORIAL PXRE reporter, mRNA; actives raise or lower the signal
# Summary of the method: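 Reporter transcripts under endogenous PXR-responsive cis-regulation quantified from total RNA of transfected HepG2 cells 24 h post-dosing, via RT-PCR with fluorescent primer extension and capillary electrophoresis. Gain or loss of signal fitted against DMSO baseline.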
# [14] = ATG_PPRE_CIS: Attagene CIS-FACTORIAL HepG2 Assay for human Peroxisome Proliferator-activated Response Element (PPRE) (AID 2282958); details: HepG2 PPRE cis-element reporter, Attagene transcription factor profiling; actives raise or lower the signal
# Summary of the method: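 Measured endpoint: PPRE-controlled reporter mRNA, detected by RT-PCR and capillary electrophoresis fluorescence, from transiently transfected HepG2 cells 24 h after dosing. Curves fitted in both directions using DMSO baseline.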
# [15] = ATG_Sox_CIS: Attagene CIS-FACTORIAL HepG2 Assay for human SRY-box transcription factor (SOX) (AID 2282960); details: HepG2 Attagene cis-factorial SOX reporter, mRNA; actives raise or lower the signal
# Summary of the method: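 Gain- or loss-of-signal endpoint, fitted bidirectionally with DMSO as negative control. Based on reporter mRNA from transfected HepG2 cells harvested 24 h post-treatment and quantified via RT-PCR and capillary electrophoresis.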
# [16] = molecular target: Transcription factor Sp1 (Homo sapiens) (UniProt P08047); test: ATG_Sp1_CIS: Attagene CIS-FACTORIAL HepG2 Assay for human Specificity Protein 1 (Sp1) (AID 2282961); details: HepG2 Sp1 cis-reporter transcription, actives raise or lower the signal
# Summary of the method: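 Endpoint reflects endogenous Sp1 transcriptional activity, not an exogenous fusion protein: HepG2 cells with transfected cis-regulated reporters, 24 h dosing, RT-PCR/capillary electrophoresis mRNA read-out, DMSO-normalised bidirectional fit.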
# [17] = ATG_SREBP_CIS: Attagene CIS-FACTORIAL HepG2 Assay for human Sterol Regulatory Element Binding (SREBP) (AID 2282962); details: HepG2 Attagene cis-factorial SREBP reporter, mRNA; actives raise or lower the signal
# Summary of the method: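 In this cis-format assay, HepG2 liver cells express reporters controlled by promoter elements responsive to native transcription factors. Exposure lasts 24 h; reporter mRNA fluorescence from capillary electrophoresis gives the signal, fitted bidirectionally against DMSO.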
# [18] = ATG_TA_CIS: Attagene CIS-FACTORIAL HepG2 Assay for human TA Basal Promoter (AID 2282964); details: HepG2 Attagene CIS-factorial TA basal promoter reporter; actives raise or lower the signal
# Summary of the method: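 Cis-factorial format in HepG2: reporters report endogenous factors, not chimeric Gal4 fusions. After 24 h treatment, reporter transcripts were measured by RT-PCR-capillary electrophoresis fluorescence, analysed bidirectionally versus DMSO.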
# [19] = molecular target: Signal transducer and activator of transcription 3 (Homo sapiens) (UniProt P40763); test: ATG_STAT3_CIS: Attagene CIS-FACTORIAL HepG2 Assay for human Signal Transducer and Activator of Transcription 3 (STAT3) (AID 2282963); details: HepG2, Attagene cis-factorial STAT3 reporter transcription; actives raise or lower the signal
# Summary of the method: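 Readout is reporter transcript quantified by RT-PCR and capillary electrophoresis, with 6-FAM primer extension and HpaI digestion. Total RNA is taken 24 h after dosing transiently transfected HepG2 carrying cis-regulated reporter units. Bidirectional fit against DMSO.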
# Sequence of Paired box protein Pax-6 (Homo sapiens) (P26367 whole entry, looked up): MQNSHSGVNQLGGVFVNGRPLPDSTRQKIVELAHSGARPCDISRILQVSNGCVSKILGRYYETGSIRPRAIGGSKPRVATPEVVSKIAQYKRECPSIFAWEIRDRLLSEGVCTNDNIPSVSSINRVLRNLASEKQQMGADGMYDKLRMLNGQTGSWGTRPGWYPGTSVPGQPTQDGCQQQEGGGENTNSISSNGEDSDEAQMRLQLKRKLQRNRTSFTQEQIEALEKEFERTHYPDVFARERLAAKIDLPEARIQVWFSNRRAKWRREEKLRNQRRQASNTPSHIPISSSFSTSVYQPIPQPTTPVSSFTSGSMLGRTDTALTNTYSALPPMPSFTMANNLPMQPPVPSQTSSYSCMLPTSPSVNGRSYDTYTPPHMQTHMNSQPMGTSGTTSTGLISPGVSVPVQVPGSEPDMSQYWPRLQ
# Sequence of Hepatocyte nuclear factor 6 (Homo sapiens) (Q9UBC0 whole entry, looked up): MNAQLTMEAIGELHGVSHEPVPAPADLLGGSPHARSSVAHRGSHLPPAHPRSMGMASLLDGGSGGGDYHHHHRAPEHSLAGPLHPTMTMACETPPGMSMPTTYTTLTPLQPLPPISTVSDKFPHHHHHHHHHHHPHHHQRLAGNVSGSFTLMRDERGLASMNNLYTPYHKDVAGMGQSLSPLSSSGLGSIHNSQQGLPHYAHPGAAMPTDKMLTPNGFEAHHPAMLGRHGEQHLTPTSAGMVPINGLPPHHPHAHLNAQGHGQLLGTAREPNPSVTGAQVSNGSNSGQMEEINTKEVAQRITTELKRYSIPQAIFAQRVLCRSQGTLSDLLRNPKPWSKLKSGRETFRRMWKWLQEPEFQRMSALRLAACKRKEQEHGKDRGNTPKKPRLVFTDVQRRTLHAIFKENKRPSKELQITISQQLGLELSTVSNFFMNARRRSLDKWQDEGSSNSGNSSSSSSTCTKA
# Sequence of Transcription factor Sp1 (Homo sapiens) (P08047 whole entry, looked up, the tested form may be a part): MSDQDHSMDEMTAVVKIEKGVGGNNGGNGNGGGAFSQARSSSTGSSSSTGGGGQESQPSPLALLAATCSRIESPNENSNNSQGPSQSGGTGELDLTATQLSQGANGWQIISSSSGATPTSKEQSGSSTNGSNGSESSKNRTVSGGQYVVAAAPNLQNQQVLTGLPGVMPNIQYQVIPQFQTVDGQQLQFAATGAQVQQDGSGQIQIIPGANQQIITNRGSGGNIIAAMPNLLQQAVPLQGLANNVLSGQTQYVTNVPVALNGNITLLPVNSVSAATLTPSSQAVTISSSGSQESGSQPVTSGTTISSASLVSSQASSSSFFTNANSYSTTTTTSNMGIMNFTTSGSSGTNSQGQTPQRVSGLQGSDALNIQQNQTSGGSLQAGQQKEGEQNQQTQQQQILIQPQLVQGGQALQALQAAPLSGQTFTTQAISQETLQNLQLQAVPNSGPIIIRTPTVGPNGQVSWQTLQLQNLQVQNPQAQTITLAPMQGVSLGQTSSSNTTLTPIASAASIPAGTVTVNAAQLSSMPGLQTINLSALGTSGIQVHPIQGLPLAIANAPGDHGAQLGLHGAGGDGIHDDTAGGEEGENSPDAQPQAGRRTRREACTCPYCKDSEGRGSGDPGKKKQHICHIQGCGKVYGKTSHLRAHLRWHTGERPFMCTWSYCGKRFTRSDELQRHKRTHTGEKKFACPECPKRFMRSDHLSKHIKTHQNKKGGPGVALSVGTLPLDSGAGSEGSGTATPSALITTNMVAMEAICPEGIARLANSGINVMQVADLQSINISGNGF
# Sequence of Heat shock factor protein 1 (Homo sapiens) (Q00613 whole entry, looked up): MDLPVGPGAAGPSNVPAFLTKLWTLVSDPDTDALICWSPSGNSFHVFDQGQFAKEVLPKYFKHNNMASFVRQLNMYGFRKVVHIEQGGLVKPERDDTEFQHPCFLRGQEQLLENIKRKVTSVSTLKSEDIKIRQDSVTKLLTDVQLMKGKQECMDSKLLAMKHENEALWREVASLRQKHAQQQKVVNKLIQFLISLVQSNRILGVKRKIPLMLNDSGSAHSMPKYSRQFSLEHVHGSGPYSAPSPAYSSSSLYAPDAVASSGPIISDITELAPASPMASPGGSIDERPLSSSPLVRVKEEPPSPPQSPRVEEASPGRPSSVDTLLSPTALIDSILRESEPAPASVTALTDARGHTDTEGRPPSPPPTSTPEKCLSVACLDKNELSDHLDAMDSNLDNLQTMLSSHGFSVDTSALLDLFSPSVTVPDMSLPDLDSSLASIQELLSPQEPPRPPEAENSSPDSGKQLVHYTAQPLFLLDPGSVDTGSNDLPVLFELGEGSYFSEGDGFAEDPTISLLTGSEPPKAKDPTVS
# Sequence of Signal transducer and activator of transcription 3 (Homo sapiens) (P40763 whole entry, looked up): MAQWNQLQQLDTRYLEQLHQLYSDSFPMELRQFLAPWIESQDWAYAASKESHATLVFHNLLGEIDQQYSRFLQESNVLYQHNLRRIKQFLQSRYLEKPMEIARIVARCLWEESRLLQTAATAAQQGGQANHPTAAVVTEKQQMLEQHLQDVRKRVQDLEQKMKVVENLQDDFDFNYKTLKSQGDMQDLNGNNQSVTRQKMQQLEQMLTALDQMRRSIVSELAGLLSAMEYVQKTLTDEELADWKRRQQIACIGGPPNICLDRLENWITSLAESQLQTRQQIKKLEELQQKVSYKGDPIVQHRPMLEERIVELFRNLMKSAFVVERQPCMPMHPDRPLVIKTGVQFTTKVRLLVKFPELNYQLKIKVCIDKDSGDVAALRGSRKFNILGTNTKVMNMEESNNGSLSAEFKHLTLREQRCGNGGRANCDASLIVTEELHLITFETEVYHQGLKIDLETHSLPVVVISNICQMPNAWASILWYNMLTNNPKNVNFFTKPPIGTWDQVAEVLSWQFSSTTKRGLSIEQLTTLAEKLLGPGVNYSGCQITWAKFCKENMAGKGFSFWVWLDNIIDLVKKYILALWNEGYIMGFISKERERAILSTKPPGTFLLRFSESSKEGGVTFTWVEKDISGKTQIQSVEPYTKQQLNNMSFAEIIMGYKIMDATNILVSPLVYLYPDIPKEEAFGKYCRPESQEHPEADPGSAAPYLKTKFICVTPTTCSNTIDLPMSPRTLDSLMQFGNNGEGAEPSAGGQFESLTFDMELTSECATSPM
# Sequence of Hypoxia-inducible factor 1-alpha (Homo sapiens) (Q16665 whole entry, looked up): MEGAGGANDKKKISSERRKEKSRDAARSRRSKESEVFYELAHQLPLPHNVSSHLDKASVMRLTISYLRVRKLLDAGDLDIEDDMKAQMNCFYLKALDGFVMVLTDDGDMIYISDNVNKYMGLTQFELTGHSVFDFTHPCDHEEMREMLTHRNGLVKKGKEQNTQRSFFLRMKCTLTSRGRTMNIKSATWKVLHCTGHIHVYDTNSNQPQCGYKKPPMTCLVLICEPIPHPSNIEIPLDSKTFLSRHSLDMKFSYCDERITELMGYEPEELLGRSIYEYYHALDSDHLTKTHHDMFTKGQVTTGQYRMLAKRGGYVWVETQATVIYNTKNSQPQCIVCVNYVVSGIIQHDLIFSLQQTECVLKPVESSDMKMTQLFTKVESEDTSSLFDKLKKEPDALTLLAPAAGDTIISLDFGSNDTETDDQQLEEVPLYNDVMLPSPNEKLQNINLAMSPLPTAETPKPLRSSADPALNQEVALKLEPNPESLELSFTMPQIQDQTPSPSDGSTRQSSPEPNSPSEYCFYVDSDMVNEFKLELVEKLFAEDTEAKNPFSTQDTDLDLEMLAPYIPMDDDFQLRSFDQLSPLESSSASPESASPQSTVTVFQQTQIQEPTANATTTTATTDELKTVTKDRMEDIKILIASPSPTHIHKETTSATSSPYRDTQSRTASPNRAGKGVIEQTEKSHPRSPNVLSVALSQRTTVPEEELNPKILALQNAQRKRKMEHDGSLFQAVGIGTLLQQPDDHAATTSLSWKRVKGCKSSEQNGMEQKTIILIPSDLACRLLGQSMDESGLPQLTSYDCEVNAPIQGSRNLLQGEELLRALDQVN
# Sequence of Bile acid receptor (Homo sapiens) (Q96RI1 whole entry, looked up): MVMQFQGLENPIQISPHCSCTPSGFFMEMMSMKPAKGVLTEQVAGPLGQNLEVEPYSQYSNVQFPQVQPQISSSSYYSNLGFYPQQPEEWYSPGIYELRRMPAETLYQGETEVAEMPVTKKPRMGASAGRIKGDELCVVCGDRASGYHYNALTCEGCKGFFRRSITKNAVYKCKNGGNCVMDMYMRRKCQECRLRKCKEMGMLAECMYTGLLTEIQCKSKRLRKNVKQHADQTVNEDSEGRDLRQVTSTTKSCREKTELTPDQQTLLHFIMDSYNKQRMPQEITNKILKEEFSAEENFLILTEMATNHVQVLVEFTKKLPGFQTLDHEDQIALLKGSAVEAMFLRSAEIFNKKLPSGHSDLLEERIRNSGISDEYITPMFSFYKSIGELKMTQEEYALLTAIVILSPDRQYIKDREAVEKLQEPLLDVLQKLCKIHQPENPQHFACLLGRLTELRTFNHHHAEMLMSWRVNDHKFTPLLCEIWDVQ
smiles,measurement,setting,value
O=C(Nc1ccccc1)Nc1cnns1,AC50,[1],50 µM (active)
same,AC50,[2],50 µM (active)
same,outcome,[3],inactive
same,outcome,[4],inactive
same,outcome,[5],inactive
same,outcome,[6],inactive
same,outcome,[7],inactive
same,outcome,[8],inactive
same,AC50,[9],93.4 µM (active)
same,AC50,[10],50 µM (active)
same,outcome,[11],inactive
same,AC50,[12],85 µM (active)
same,AC50,[13],66.5 µM (active)
same,outcome,[14],inactive
same,AC50,[15],50 µM (active)
same,AC50,[16],21.1 µM (active)
same,AC50,[17],50 µM (active)
same,outcome,[18],inactive
Oc1ccc(Cl)cc1Cc1ccccc1,AC50,[1],16.4 µM (active)
same,outcome,[1],inactive
same,outcome,[3],inactive
same,outcome,[4],inactive
same,outcome,[5],inactive
same,outcome,[6],inactive
same,outcome,[7],inactive
same,outcome,[8],inactive
same,AC50,[9],17.3 µM (active)
same,outcome,[9],inactive
same,AC50,[10],16 µM (active)
same,outcome,[10],inactive
same,AC50,[11],13.6 µM (active)
same,outcome,[11],inactive
same,AC50,[12],8.56 µM (active)
same,outcome,[12],inactive
same,outcome,[13],inactive
same,AC50,[14],9.13 µM (active) [middle of 6 runs]
same,outcome,[14],inactive
same,AC50,[15],8.2 µM (active)
same,outcome,[15],inactive
same,AC50,[16],13.4 µM (active)
same,outcome,[16],inactive
same,AC50,[17],7.03 µM (active) and 6.32 µM (active)
same,outcome,[17],inactive
same,outcome,[19],inactive
same,AC50,[18],17.5 µM (active)
same,outcome,[18],inactive
OCCOc1ccccc1,outcome,[1],inactive
same,outcome,[2],inactive
same,outcome,[3],inactive
same,outcome,[4],inactive
same,outcome,[5],inactive
same,outcome,[6],inactive
same,outcome,[7],inactive
same,outcome,[8],inactive
same,outcome,[9],inactive
same,outcome,[10],inactive
same,outcome,[11],inactive
same,outcome,[12],inactive
same,outcome,[13],inactive
same,outcome,[14],inactive
same,outcome,[15],inactive
same,outcome,[16],inactive
same,outcome,[17],inactive
same,outcome,[18],inactive
CCC(C)(NC(=O)c1cc(Cl)c(C)c(Cl)c1)C(=O)CCl (stereo unspecified),outcome,[1],inactive
same,outcome,[2],inactive
same,outcome,[3],inactive
same,outcome,[4],inactive
same,outcome,[5],inactive
same,outcome,[6],inactive
same,outcome,[7],inactive
same,outcome,[8],inactive
same,outcome,[9],inactive
same,outcome,[10],inactive
same,outcome,[11],inactive
same,outcome,[12],inactive
same,AC50,[13],1.58 µM (active)
same,outcome,[14],inactive
same,outcome,[15],inactive
same,outcome,[16],inactive
same,outcome,[17],inactive
same,outcome,[19],inactive
same,outcome,[18],inactive
CC(C)N(C(=O)COc1nnc(C(F)(F)F)s1)c1ccc(F)cc1,outcome,[1],inactive
same,outcome,[2],inactive
same,outcome,[3],inactive
same,outcome,[4],inactive
same,outcome,[5],inactive
same,outcome,[6],inactive
same,outcome,[7],inactive
same,outcome,[8],inactive
same,outcome,[9],inactive
same,outcome,[10],inactive
same,AC50,[11],11.5 µM (active)
same,outcome,[12],inactive
same,AC50,[13],7.54 µM (active)
same,outcome,[14],inactive
same,outcome,[15],inactive
same,outcome,[16],inactive
same,outcome,[17],inactive
same,outcome,[18],inactive
